Most compounds without a hit are left out; they make up all but 21% or so of the library.
CHX counter – counter-screen hit for Shiga toxin inhibitors, cycloheximide. cell reporter, cycloheximide protein synthesis inhibition counterscreen. max response, %. 12% of 300,000 active. AID 2314; in the data active = max response mostly above about 13%, no sharp cut-off; inactive = mostly below about 14%; note: read at 38.3 µM for the half of the compounds with a filed dose; 0% is about no effect
HCV inhibitor – inhibitors of hepatitis C virus infection; Huh7.5.1 HCVcc-Cre infection, luciferase reporter, 44 h; Potency, µM (top dose mostly 41.8 µM), inactives show at the top dose activity change, negative = inhibition, actives largely listed as inhibitors; AID 651820; 3.4% of 340,000 active; note: potency is the fitted concentration of half-maximal effect; % is set by controls: 0 for no effect and ±100 for the full control effect
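A cell-based infection assay in which seeded cells (1,000 per well) receive test compound after 4 h, are inoculated with HCVcc-Cre at approximately 0.5 moi, and are incubated 44 h before luminescence detection.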
Pf growth 48h – P. falciparum growth inhibition at 48 hours (one generation). P. falciparum luciferase growth in erythrocytes, 48 h. 5.9% of 310,000 active. Potency, µM (highest dose often 28.7 µM), for inactives: top-dose activity change, negative = inhibition, most hits filed as inhibitors. AID 504832; note: potency is the fitted concentration of half-maximal effect; % is set by controls: 0 for no effect and ±100 for the full control effect
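Here the parasites carry a stable luciferase gene and grow inside erythrocytes in Albumax-based RPMI medium with compound for one erythrocytic cycle. Activity is scored as loss of luminescent signal.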
Shiga toxin inh – inhibitors of Shiga toxin in Vero cells | inhibition, % at 38.7 µM | Vero cells, Shiga toxin protein synthesis inhibition reporter | AID 2315 | 9.2% of 290,000 active; in the data active = inhibition mostly above about 28%, no sharp cut-off; inactive = mostly below about 43%; note: 0% is about no effect
Pf growth 96h – inhibits malaria parasite growth, 96 h; P. falciparum luciferase reporter growth, 96 h; AID 504834; 6.9% of 320,000 active; Potency, µM (highest dose often 28.7 µM), without a hit: at the highest dose activity change, negative = inhibition, most hits filed as inhibitors; note: potency is the fitted concentration of half-maximal effect; % is set by controls: 0 for no effect and ±100 for the full control effect
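Erythrocytes infected with luciferase-expressing P. falciparum were dispensed at 2% hematocrit and 0.05% parasitemia (final), then incubated with compounds 96 hours at 37 C in 5% CO2. Luminescence after detection reagent addition reported growth.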
AMA1 RON2 block – disrupts binding of P. falciparum AMA1 to RON2. AlphaScreen AMA1-biotinylated RON2 peptide binding. Potency, µM (highest dose often 58.2 µM), for inactives: at the top dose activity change, negative = inhibition, hits mostly inhibitors. 0.2% of 360,000 active. AID 720542;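 note: potency is the fitted concentration of half-maximal effect; 0% = vehicle wells and -100% = peptide control; nearly all actives have a fitted effect of over 45% in size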
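AMA1 (3D7) with his tag at 25 nM final met compounds first, then biotinylated RON2 peptide at 25 nM; detection used donor plus acceptor beads, 10 µg/mL apiece, read by AlphaScreen after 30 min at room temperature.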
* = called active by the depositor; ? = inconclusive; / = no result given; ! = a repeat was not active; [ ] = remark or other dose. Unless noted, calls come from the whole dose curve; as a rule, active = well fitted curve in the direction sought with a large enough effect; inconclusive = small, poorly fitted or top-dose-only effect, or another doubt; inactive = no such curve, though single readings can be large; an effect the other way counts as inactive or inconclusive.

SMILES | CHX counter | HCV inhibitor | Pf growth 48h | Shiga toxin inh | Pf growth 96h | AMA1 RON2 block
N/C(=N\OC(=O)C(c1ccccc1)c1ccccc1)c1ccccn1 | 22* | -17% | 13µM* | 49* | 15% | 68%
COc1ccc(CCC(C)NCc2cccc(Br)c2)cc1 (stereo unspecified) | -1 | 6% | -7% | -10 | 8.3µM* | -1%
Cn1cc(Cl)c(C(=O)Nc2cccc(Cl)c2Cl)n1 | 42* | ? | 67% | 29 | -1% | -2%
O=C(O)c1ccc(-[n+]2c(-c3ccccc3)cc(-c3ccccc3)cc2-c2ccccc2)cc1 | / | -7% | ? | / | ? | -5%
COc1ccc(Cl)cc1NS(=O)(=O)c1cccc(C(=O)NC2CC2)c1 | / | -4% | / | / | / | -2%[11.6 µM]
O=S(=O)(c1c(Cl)sc(Cl)c1Br)N1CCCC1 | 15 | -4% | ? | 4 | 12µM* | -4%
COC(=O)C1CCN(Cc2c(C(=O)N3C[C@@H](C)O[C@@H](C)C3)nc3ccc(Cl)cn23)CC1 | 1 | 13% | 2% | -15 | ? | 10%
CCOc1ccc(NC(=S)N2CCN(C/C=C/c3ccccc3)CC2)cc1 | -2 | ? | -24% | 0 | -5% | -17%
Cc1nc2ccccn2c(=O)c1NC(=O)c1ccc2c(c1)OCO2 | / | / | / | / | / | 15%
COc1ccc(CCN2C(=O)C(Oc3ccccc3C)C2c2ccc3c(c2)OCO3)cc1OC (stereo unspecified) | 1 | ? | 12µM* | -6 | 58% | -14%
COc1ccc(NC(=O)/C=C/c2c(Cl)nc3ccccn23)cc1 | 20* | ? | 1% | -2 | -19% | -9%
COc1cc2ccccc2cc1C(=O)OCC(=O)c1c(N)n(C)c(=O)n(C)c1=O | / | -16% | ? | / | ? | 20%
COc1ccc(C(=O)Nc2ccc(NC(=O)c3cc(OC)c(OC)c(OC)c3)cn2)cc1 | 2 | -21% | 2.1µM* | 15 | 32% | -16%
O=P(c1ccccc1)(c1ccccc1)c1cc(S(=O)(=O)O)ccc1O | -3 | 15% | -14% | 15 | 11% | -3%
CCCC1CCc2c(sc(NC(=O)OCC)c2C#N)C1 (stereo unspecified) | 11 | -26% | -27% | 33 | 12µM* | 18%
Cc1cc(NC(=O)CCC2CCCC2)no1 | 28* | 16% | 48% | 36 | 0% | 0%
CNC(C(=O)c1ccccc1)C(OC)c1ccc(C)cc1 (stereo unspecified) | 11* | 17% | 38% | 44* | 47% | -22%
Cc1c(C(=O)Nc2ccc(N3CCOCC3)cc2)cccc1[N+](=O)[O-] | -5 | ? | -24% | -14 | -1% | 21%
c1csc(CN2CCNCC2)c1 | 2 | -1% | 16% | -16 | 10µM* | 7%
CC(C)Cc1nc2ccccc2n1CCc1ccccc1 | -6 | 6% | 9.3µM* | -15 | 6.6µM* | 3%
CCN(CC)c1ccc(NC(=O)c2cnn(CC)c2)cc1 | 44* | ? | ? | 100* | ? | -19%
CC(C)(C)c1cc(NC(=O)C2(C)CCN2C(=O)C2(c3ccccc3)CCCC2)no1 (stereo unspecified) | / | / | / | / | / | 6%
O=C(NCc1ccccc1F)Nc1ccc([N+](=O)[O-])cc1 | 18 | -26% | -5% | 35* | 13µM* | 10%
Cc1ccc2nc(COc3ccc(Cl)cc3)cc(=O)n2c1 | 41* | 4% | 270% | 98* | 248% | -9%
Cc1ccc(CNC(=O)C(=O)NCC2CCCN2S(=O)(=O)c2cc(C)ccc2C)cc1 (stereo unspecified) | / | ? | ? | / | ? | -6%
SMILES | CHX counter | HCV inhibitor | Pf growth 48h | Shiga toxin inh | Pf growth 96h | AMA1 RON2 block
CC(C)C[C@@H]1NC(=O)[C@H](C(C)C)NC(=O)c2cc([N+](=O)[O-])cc(I)c2NCC[C@@H](C(N)=O)NC1=O | -1 | -5% | ? | 8 | 2.1µM* | 4%
COc1ccccc1-c1nnc(SCc2nc3ccccc3s2)n1C | 16 | 20% | -2% | 26 | 20% | 5%
O=C(CSc1nnc(-c2ccccc2F)o1)NC1CC1 | / | 3% | / | / | / | 6%
COc1cc(CNc2nc3ccccc3s2)cc(OC)c1OC | 12 | -8% | -3% | -7 | 27% | -5%
COCCNC(=O)c1c(N)n(CCC(C)C)c2nc3ccccc3nc12 | -2 | ? | / | -7 | ? | 16%
COc1ccc(/C=N/NC(=O)c2ccc(Cn3cc([N+](=O)[O-])cn3)o2)c(OC)c1C | -2 | ? | 5% | -9 | 46% | -11%
O=S(=O)([N-]c1nc2ccccc2nc1-[n+]1ccc(-c2ccncc2)cc1)c1ccccc1 | 34* | 16% | ? | 92* | ? | 7%
CC(C)[C@@]1(c2ccc(Cl)cc2)ON(c2ccccc2C(F)(F)F)C1=O | / | -12% | 2.1µM* | / | 2.3µM* | /
ON=Cc1ccnc2ccccc12 | / | / | / | / | / | 12%
CCN(CC)C(=O)C1=C(C)N(Cc2ccc(F)cc2)C(=O)C(CC(=O)NCCCN(C)C)C1 (stereo unspecified) | / | / | / | / | / | 0%
Cc1cc(NS(=O)(=O)c2ccc(NC(=O)/C=C/c3c(F)cccc3Cl)cc2)nc(C)n1 | 6 | -1% | ? | -3 | 0% | -1%
c1ccc2c(c1)oc1c(Nc3ccc4c(c3)OCO4)ncnc12 | 45* | -11% | 101% | 100* | 151% | -11%
COc1cc(NC(=O)c2cccs2)c(OC)cc1NC(=O)Cc1ccccc1 | -2 | 35µM* | -14% | -14 | ? | -22%
Cc1nn(C)c(C)c1S(=O)(=O)NC1CCCC1 | -3 | 17% | ? | -3 | -24% | -2%
COC(=O)C1=C(c2cccc(OCc3ccccc3)c2)C[C@@H]2CC[C@H]1N2C(=O)NCCOc1ccccc1 | / | ? | 9.3µM* | / | ? | -6%
O=C(COC(=O)c1cncc(Br)c1)NC1CCCCCC1 | -1 | -1% | 3.3µM* | -12 | 19% | -6%
CC(C)Cn1c(/C=C/c2ccccc2)nc2ccccc21 | 39* | ? | 44% | 59* | 1% | 49%[11.6 µM]
CCCCCCSc1ccc([C@@H]2[C@@H]3C(=O)N(C)C(=O)[C@@H]3[C@]3(C(=O)OC)CCCCN23)cc1OC | / | -11% | 3.3µM* | / | 5.9µM* | -8%
O=C(Nc1nccs1)c1ccc(N2C(=O)[C@@H]3[C@H](C2=O)[C@H]2C=C[C@@H]3C2)cc1 | 26* | 8% | ? | 54* | ? | 41%
O=C(Nc1ccc(-c2csc(Nc3ccccc3)n2)cc1)c1cccc(C(F)(F)F)c1 | 2 | ? | ? | 32 | ? | 0%
CC1OC2(OC1C)C(=O)Nc1ccccc12 (stereo unspecified) | 3 | -6% | / | -5 | 59% | -3%
O=C(Nc1ccc(N2CCOCC2)cc1)c1ccc(Cl)nc1 | -1 | 13% | 3% | -13 | / | -7%
